The list is not random: actives were taken first. Their share in the collection is about 3.8%.
A549 viability: counter-screen for Nrf2 inhibitors: cytotoxicity in A549 cells; 390,000 compounds, 0.16% hits; A549 ARE-Fluc cells, CellTiter-Fluor viability, 18-24 h; Potency, µM (top dose mostly 46 µM), for inactives: at the highest dose activity change, negative = cytotoxicity, most hits filed as inhibitors; note: % is set by controls: 0 for no effect and ±100 for the full control effect
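Cytotoxicity counterscreen: CellTiter-Fluor fluorescence was measured in A549 ARE_Fluc cells after 18-24 h of compound exposure in a concentration series. The subsequent BugLite luminescent read reports ARE-luciferase activity.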
TGFb SMAD3 inh: blocks TGF-b signaling. HepG2 CAGA-GFP TGF-b/SMAD3 reporter, GFP fluorescence, 18 h; TGF-beta stimulated, 500 pg/mL final. Potency, µM (top dose mostly 46.1 µM), without a hit: at the highest dose activity, negative = inhibition, actives largely listed as inhibitors. 410,000 compounds, 1.2% hits. AID 588855; note: % is set by controls: 0 for no effect and ±100 for the full control effect; nearly all actives have a fitted effect of over 65% in size
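GFP signal (ex488/em500-530) from TGF-beta-stimulated HEPG2 CAGA-GFP cells, 500 pg/mL final, 18 h at 37 degrees C in DMEM plus 1% FBS, normalized to unstimulated and DMSO-stimulated controls.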
HepG2 tox: counter-screen for TGF-b inhibitors: cytotoxicity in HepG2 cells; HepG2 CAGA-GFP viability, ATP luminescence, 18 h; Potency, µM (doses to about 46.1 µM), without a hit: at the top dose activity change, negative = cytotoxicity, most hits filed as cytotoxic; 410,000 compounds, 0.76% hits
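HepG2 CAGA-GFP cells (1000/well, DMEM with 1% FBS) received compound, then TGF-beta at 500 pg/mL final, and were incubated 18 hours at 37 degrees C. Viability was read by CellTiter-Glo luminescence. Media-only wells were set as complete cell-killing and DMSO as no toxicity.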
ATXN2 expr inh: reduces ATXN2 reporter expression in HEK-293 cells. HEK-293 ATXN2-luciferase reporter, luminescence, 24 h. Potency, µM (titrated, usually from 57 µM), without a hit: top-dose activity change, negative = inhibition, usual class: inhibitors. 360,000 compounds, 0.72% hits; note: % is set by controls: 0 for no effect and ±100 for the full control effect; nearly all actives have a fitted effect of over 55% in size
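qHTS (up to 57 uM final) was run with 24 h compound exposure of reporter cells at 37 °C. Each well was multiplexed: SteadyGlo luminescence measured ATXN2-luciferase expression after a fluorogenic Gly-Phe-AFC viability readout (25 uM final).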
ATXN viability: cell viability loss in ATXN counter-screen. S2 cells (HEK-293 line with an ATXN2-luciferase reporter) viability, CellTiter-Fluor protease fluorescence, 24 h. Potency, µM (titrated, usually from 56.7 µM), usual class: cytotoxic. 400,000 compounds, 0.49% hits; note: nearly all actives have a fitted effect of over 40% in size
Nrf2 inh: Nrf2 pathway inhibition | A549 ARE-Fluc reporter, luciferase luminescence, 18-24 h | Potency, µM (doses to about 46 µM), without a hit: top-dose activity change, negative = inhibition, most hits filed as inhibitors | AID 504444 | 360,000 compounds, 2.1% hits; note: % is set by controls: 0 for no effect and ±100 for the full control effect; nearly all actives have a fitted effect of over 60% in size
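Nrf2 function is reported as luminescence of an ARE-controlled luciferase in A549 cells. Compounds were tested at several concentrations, and a CellTiter-Fluor read on the same wells flagged cytotoxicity.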
Active calls of the source: *; i = inactive; ? = inconclusive; / = not tested or not shown; [ ] = dose if it differs, or a comment. Calls come from the whole dose curve; as a rule, active = well fitted curve in the direction sought with a large enough effect; inconclusive = small, poorly fitted or top-dose-only effect, or another doubt; inactive = no such curve, though single readings can be large; an effect the other way counts as inactive or inconclusive. Potency is the fitted concentration of half-maximal effect.

SMILES	A549 viability	TGFb SMAD3 inh	HepG2 tox	ATXN2 expr inh	ATXN viability	Nrf2 inh
Fc1ccc(/C=N/Nc2nccnc2Cl)cc1	-7.2%	?	10µM*	30.7%	i	22.9%
CCCNC(=O)Cn1c(SCc2ccccc2C)nc2ccncc21	-1.8%	7.3%	-5.7%	/	/	13.6%
CCN(CC)CCNc1cccc2sc3ccccc3c(=O)c12	/	1.7%	-26.5%	/	i	/
O=C(NCc1ccccc1C(F)(F)F)c1cccc2c1C(=O)c1ccc(N3CCOCC3)cc1S2(=O)=O	-3.4%	-5.4%	-19.9%	-34.2%	i	?
c1ccc(-c2nc(SCC3CCCCO3)n[nH]2)cc1 (stereo unspecified)	/	-7.7%	-4.6%	/	/	/
S=C(NN=C(c1ccccc1)c1ccccn1)N(Cc1ccccn1)Cc1ccccn1	11.6µM*	?	-85.3%	0.891µM*	/	?
Cc1ccc(-c2csc(NC(=O)c3ccc(-c4ccccc4)cc3)n2)o1	-12.6%	12.6µM*	-32.2%	-12.2%	?	2.91µM*
CCOC(=O)c1ccc2nc(C)cc(Nc3ccc(OC(C)C)cc3)c2c1	?	?	-52.8%	?	i	?
COc1ccc(-c2nc3sc(CCNC(=O)C(=O)Nc4ccc(C)c(C)c4)c(C)n3n2)cc1	4.2%	15.7%	-2.7%	/	/	/
CC(C)(C)c1ccc(C(=O)Nc2nnc(SCC(=O)NCC3CCCO3)s2)cc1 (stereo unspecified)	-10.2%	-2.9%	-7.5%	15.8µM*	i	10.3µM*
COc1ccc(NC(=O)/C=C/c2cccc(Br)c2)cn1	-17.3%	-3.8%	-17.1%	-34.9%	i	16.4µM*
CC(=O)c1c(C)[nH]c(C(=O)OCc2ccccc2)c1C	3.7%	-25.1%	-21.4%	48.7%	i	?
COc1ccc(N2CCN(C(=O)CSc3nnnn3-c3ccc4c(c3)OCCO4)CC2)cc1	-2.3%	-4.4%	2.2%	0.4%	i	16.4µM*
COc1cc(C#Cc2c(-c3cncn3C)n(C)c3ccc(-c4cnc(OC)nc4)cc23)cc(OC)c1	?	?	-36.4%	20µM*	i	?
COc1cccc(C(=O)Nc2ccc(N3CCN(C(=O)c4cccs4)CC3)cc2)c1	?	?	-19.1%	-35.4%	i	20.6µM*
CCCNC(=O)c1ccc2c(c1)C1C3CCC(C3)C1C(c1ccccc1)N2 (stereo unspecified)	?	?	-4.2%	-29.2%	i	20.6µM*
COc1ccc(/C=C2/C(=O)OCc3cc(OC)c(OC)cc32)cc1	-4.5%	3.2%	-2.6%	?	?	-23.4%
Cc1nc2ccccn2c1-c1csc(Nc2cccc(O)c2)n1	-9.9%	?	1.5%	-8.2%	?	-2.3%
CN(C)c1cc[n+](CC(=O)Nc2ccc(Cl)cc2)cc1	2.1%	-23.7%	-26.3%	?	i	6.51µM*
CCCCN(Cc1nc2ccccc2c(=O)[nH]1)C(=O)CN1C(=O)NC2(CCCCC2)C1=O	-1.8%	27.3%	19.7%	/	i	-2.6%
Cn1c(=O)c2[nH]c(Cc3cccc4ccccc34)nc2n(C)c1=O	-8.0%	23.3%	-0.1%	-28.4%	i	20.6µM*
Cc1cc(=O)c2cc(C(=O)Nc3ccccc3C)ccc2[nH]1	6.5%	6.8%	-7.7%	-31.2%	i	20.6µM*
O=C(CN1CCCCCCC1)N/N=C/c1ccc([N+](=O)[O-])o1	?	12.6µM*	20µM*	-20.3%	i	?
CC(C)(C)c1ccc(-c2noc(CCC(=O)Nc3cccnc3)n2)cc1	-2.1%	?	10.2%	-77.9%	i	0.259µM*
CCN(C(=O)c1cc2c(s1)-c1ccccc1OC2)c1cc(Cl)ccc1OC	-17.7%	8.91µM*	-19.5%	-20.1%	i	?
SMILES	A549 viability	TGFb SMAD3 inh	HepG2 tox	ATXN2 expr inh	ATXN viability	Nrf2 inh
Cc1cc2c(s1)c1cnn(Cc3ccc(C)c(F)c3)c(=O)c1n2C	-0.2%	/	/	/	/	2.8%
NNC(=O)c1oc2nc(-c3ccc(Cl)cc3)cc(-c3ccccc3)c2c1N	19.5%	-4.6%	-15.3%	?	/	10.3µM*
CCOC(=O)/C(C#N)=C1/C=C(C)NC(c2ccccc2O)=N1	-3.9%[1.84 µM]	?	-33.2%	?	?	13µM*
CO[C@H]1C[C@H](O[C@H]2[C@H](C)[C@@H](O[C@@H]3O[C@H](C)C[C@H](N(C)C)[C@H]3O)[C@@H](C)C[C@]3(CO3)C(=O)[C@H](C)[C@@H](O)[C@@H](C)[C@@H](C)OC(=O)[C@@H]2C)O[C@@H](C)[C@@H]1O	/	/	/	/	i	/
O=C1CCCC1C(=O)Nc1ccc2ccccc2c1 (stereo unspecified)	-3.7%	-22.3%	1.0%	/	i	-0.7%
CCCNC1=C(N(C(C)=O)c2cccc(F)c2)C(=O)c2ccccc2C1=O	?	?	7.94µM*	28.2µM*	/	?
CC(=O)n1cc(N(C(=O)CCl)c2ccccc2)c2ccccc21	-8.5%	7.08µM*	7.08µM*	?	/	?
NC(CO)c1csc(NC(=O)Nc2ccccc2Cc2ccccc2)n1 (stereo unspecified)	/	15.5%	4.0%	1.4%	i	/
Cc1ccc(/C=N/Nc2ccnc3cc(Cl)ccc23)c(C)c1	?	?	14.1µM*	35.5µM*	?	?
COC(=O)Nc1sc2c(c1C(N)=O)CCCCCC2	-8.1%	-1.0%	-3.2%	-11.7%	i	-20.4%
COc1cc(-c2nnc(SCCOc3ccc(Cl)cc3C)o2)cc(OC)c1OC	2.8%	0.0%	11.2µM*	-3.7%	i	?
Cc1ccc(S(=O)(=O)N2C(=O)c3cccc4cccc2c34)cc1	?	?	-27.2%	?	i	14.6µM*
Cc1ccc(NC(=O)c2cc(S(=O)(=O)NCCC3=CCCCC3)ccc2F)cc1F	?	?	-81.6%	?	?	10.3µM*
CCN1/C(=C/C=C/C=C/C=C/c2sc3ccccc3[n+]2CC)Sc2ccccc21	?	?	-16.0%	?	?	20.6µM*
CCCn1c(=O)c(C(=O)NNS(=O)(=O)c2ccc(Cl)cc2)c(O)c2ccccc21	-17.5%	?	-56.0%	-17.7%	i	?
CCN(CC)c1ccc(/C=N/NC(=O)c2nnn(-c3nonc3N)c2CN(C)C2CCCCC2)cc1	/	-5.1%	25.2%	/	i	/
COc1cc(OC)cc(C(=O)N2CCCc3ccccc32)c1	-4.7%	-5.8%	-20.8%	25.8%	i	14.9%
Cc1ccc(NC(=O)N2CCC(CN3CCCCCC3)CC2)c(Cl)c1	-12.8%	-1.3%	4.2%	/	/	?
CN(C)CCCN1c2ccccc2Sc2ccc3ccccc3c21	?	?	-73.4%	-5.5%	i	-24.0%

Screening results: PubChem BioAssay, National Center for Advancing Translational Sciences (NCATS)
